GRK2 inh – inhibitors of human GRK2 displacing RNA aptamer; P25098; bead flow cytometry, FAM-aptamer displacement from GRK2; inhibition of aptamer binding, % at 10 µM; actives 0.59% (n = 330,000);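 active = inhibition of aptamer binding above 40%, roughly 3 SD of noise, on plates passing a quality check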;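 also: median bead fluorescence of bound FAM aptamer so fluorescent compounds give negative values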
VLA-4 inh – inhibition in a human VLA-4 binding assay. P13612. VLA-4 expressing cells, ligand binding flow cytometry. inhibition, % (about 7 µM as worked out from the volumes in the protocol). actives 0.2% (n = 330,000); in the data active = inhibition above about 50%
Target sequence (P13612 whole entry, looked up): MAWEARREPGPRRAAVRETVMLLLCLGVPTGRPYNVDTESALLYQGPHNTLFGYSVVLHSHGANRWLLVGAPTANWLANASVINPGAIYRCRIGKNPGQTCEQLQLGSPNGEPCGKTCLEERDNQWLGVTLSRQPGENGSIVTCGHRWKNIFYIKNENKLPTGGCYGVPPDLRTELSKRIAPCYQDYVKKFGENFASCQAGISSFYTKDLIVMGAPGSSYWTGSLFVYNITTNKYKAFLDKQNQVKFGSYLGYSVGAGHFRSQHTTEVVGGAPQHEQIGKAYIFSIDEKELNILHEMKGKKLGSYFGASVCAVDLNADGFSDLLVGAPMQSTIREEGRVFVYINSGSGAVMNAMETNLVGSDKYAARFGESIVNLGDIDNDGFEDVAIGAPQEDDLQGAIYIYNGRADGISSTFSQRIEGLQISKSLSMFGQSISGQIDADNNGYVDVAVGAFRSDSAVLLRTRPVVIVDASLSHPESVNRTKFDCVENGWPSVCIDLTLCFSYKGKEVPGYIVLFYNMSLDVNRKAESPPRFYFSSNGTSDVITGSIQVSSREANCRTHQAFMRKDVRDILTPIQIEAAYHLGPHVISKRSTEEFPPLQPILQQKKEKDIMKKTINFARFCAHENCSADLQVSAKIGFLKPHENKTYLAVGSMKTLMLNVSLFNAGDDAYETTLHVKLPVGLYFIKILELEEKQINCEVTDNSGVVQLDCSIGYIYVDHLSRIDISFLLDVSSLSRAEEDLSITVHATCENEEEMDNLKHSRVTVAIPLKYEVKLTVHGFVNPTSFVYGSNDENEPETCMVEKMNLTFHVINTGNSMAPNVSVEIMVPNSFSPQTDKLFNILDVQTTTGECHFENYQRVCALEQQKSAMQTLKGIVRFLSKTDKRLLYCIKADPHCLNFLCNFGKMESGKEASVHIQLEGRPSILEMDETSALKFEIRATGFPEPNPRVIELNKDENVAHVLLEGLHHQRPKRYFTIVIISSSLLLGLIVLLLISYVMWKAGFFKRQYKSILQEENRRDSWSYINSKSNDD
APOBEC3A inh – human APOBEC3A DNA deaminase inhibition; P31941; actives 0.41% (n = 330,000); recombinant A3A, FAM/TAMRA ssDNA deamination fluorescence; AID 493011; inhibition, % at 20 µM;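 active = at least 40% inhibition at 20 µM here, with at most 30% in a related deaminase screen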
APOBEC3G inh – inhibitors of human APOBEC3G DNA deaminase. actives 0.28% (n = 330,000). Q9HC16. recombinant A3G, ssDNA deamination FAM/TAMRA fluorescence. AID 493012. inhibition, % at 20 µM;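 active = inhibition of at least 40% at 20 µM, with no more than 30% in the related APOBEC3A deaminase screen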
GRK2 inh confirm – confirmation of human GRK2 inhibitors displacing RNA aptamer. shares compounds with GRK2 inh. bead-bound GRK2, FAM-aptamer displacement, flow cytometry. aptamer displacement, % at 10 µM. actives 4% (n = 2,000). AID 504451;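 active = aptamer displacement above 40%, near three times the noise of non-fluorescent compounds, on plates passing quality checks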;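 also: negative values mostly reflect intrinsic compound fluorescence rather than true enhancement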
FAM quench CP1 – counter-screen for GRK2 aptamer inhibitors: fluorescent aptamer quenchers | shares compounds with GRK2 inh | Carboxyfluorescein RNA aptamer on beads, flow cytometry quenching; hits give low values | fluorescence response (% of DMSO), % at 10 µM | 2,000 tested, under 10 active | AID 504580;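 active = compounds that quench the bead-bound fluorescent RNA probe, cutting fluorescence to under half of the solvent control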;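 also: counterscreen run without GRK2 so only probe quenching by compound is measured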
GRK2 confirm 2 – human GRK2 inhibition confirmation, cherry pick 2 | shares compounds with GRK2 inh | AID 504782 | 360 tested, under 10 active | bead-bound GRK2, FAM-aptamer displacement, flow cytometry | inhibition of aptamer binding, % at 10 µM;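 active = inhibition of aptamer binding above 40%, about triple the noise seen with nonglowing compounds, on plates passing quality control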;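 also: negative values mostly come from compounds that fluoresce themselves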
FAM quench CP2 – counter-screen for GRK2 binding hits: quenchers of fluorescent RNA aptamer. shares compounds with GRK2 inh. carboxyfluorescein RNA aptamer beads, flow cytometry quenching; hits give low values. fluorescence response vs DMSO, % at 10 µM. 360 tested, under 10 active;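 active = response vs DMSO under 50%, meaning signal dropped by over half, treated as fluorescence quencher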;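 also: labelled aptamer on streptavidin beads without GRK2 as a quench counter-screen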
Numbers stand for hits; n = inactive; x = no result shown. Most compounds without a hit are left out; they make up all but 1.4% or so of the library.

SMILES	GRK2 inh	VLA-4 inh	APOBEC3A inh	APOBEC3G inh	GRK2 inh confirm	FAM quench CP1	others
CCCc1cc(=O)oc2c(CN3CCN(C)CC3)c(O)ccc12	51	n	n	n	n	n
Nc1ncnc2c1ncn2[C@@H]1O[C@H](CO)[C@@H](O)[C@H]1O	n	n	n	n	x	x
CCN1/C(=C/c2ccc3cc(C)ccc3[n+]2CC)Sc2ccccc21	55	x	n	n	n	n
COc1cc(CCC(=O)NCc2ccc(F)cc2)cc(OC)c1OC	n	n	n	n	n	n
CCOC(=O)C1CCN(C(=O)c2ccccc2NC(C)=O)CC1	n	n	n	n	x	x
C=CCNc1nnc(Cc2ccc(C(C)C)cc2)c(=O)[nH]1	n	n	n	n	x	x
COc1cc2c(cc1OC)C(NC(=O)C(F)(F)F)CNC2=O (stereo not drawn)	n	n	n	n	x	x
Cc1nc2ccc(NC(=O)c3cc(S(=O)(=O)N4CCOCC4)ccc3C)cc2s1	n	n	n	n	x	x
O=C(N/N=C/c1cccc(F)c1)c1c(O)c2ccccc2[nH]c1=O	70.0	n	x	x	n	n
O=C(CN(Cc1ccc(F)cc1)C(=O)CCC(=O)Nc1ccccn1)NCc1ccco1	100	n	n	n	n	n
O=C(O)CC(NC(=O)C12CC3CC(CC(C3)C1)C2)c1ccc(F)cc1 (stereo not drawn)	88.0	n	n	n	n	n
CCCC(=O)Nc1ccc2c(c1)nc(CCNC(=O)c1ccccc1)n2C	n	n	n	n	n	n
O=C(c1ccc(Cl)cc1)n1c(NCc2ccccc2)n[nH]c1=S	65	n	n	n	n	n
CC(C)Cc1ccc(C#N)c(SCC(N)=O)n1	75.0	n	n	n	n	n
N#Cc1ccccc1S(=O)(=O)N1CCN(CC(O)COc2ccccc2F)CC1 (stereo not drawn)	54	n	n	n	n	n
CCCCC#Cc1ccccc1CC(=O)Nc1ccccc1	n	n	n	n	x	x
O=c1[nH]c(CN2CCN(c3ccccc3)CC2)nc2ccccc12	n	n	n	n	x	x	GRK2 confirm 2=n;FAM quench CP2=n
CC(Cl)C(=O)Nc1ncc(C(F)(F)F)cc1Cl (stereo not drawn)	52.0	n	n	n	n	n
O=C(Nc1ccccc1C(=O)N1CCOCC1)c1ccc(Br)cc1	100.0	n	n	n	x	x	GRK2 confirm 2=n;FAM quench CP2=n
Cc1ccc(C(=O)Nc2cccc(C(F)(F)F)c2)cc1NC(=O)c1csc(-c2ccncc2)n1	n	n	n	n	n	n
CC1(C)[C@@H](O)CC[C@]2(C)[C@H]3C(=O)C=C4[C@@H]5C[C@@](C)(C(=O)O)CC[C@]5(C)CC[C@@]4(C)[C@]3(C)CC[C@@H]12	n	n	n	n	x	x
Cc1ccc(N2C(=O)N(CC(=O)Nc3ccc(F)c(F)c3)C(=O)C2C)cc1 (stereo not drawn)	100	n	n	n	n	n
CC(C)(C)c1ccc(NC(=O)COC(=O)c2ccc(CN3CCCC3=O)cc2)cc1	n	n	n	n	x	x
CCc1ccc(NC(=O)CC2S/C(=N/N=C3CCCCCC3)NC2=O)cc1 (stereo not drawn)	x	x	n	n	x	x
O=C(CN1C(=O)/C(=C/c2ccc(Cl)cc2)SC1=S)NC1C=CS(=O)(=O)C1 (stereo not drawn)	n	n	n	n	x	x
SMILES	GRK2 inh	VLA-4 inh	APOBEC3A inh	APOBEC3G inh	GRK2 inh confirm	FAM quench CP1	others
COCCN1C(=O)/C(=C/c2ccc(N3CCCC3)cc2)SC1=S	57	n	n	n	n	n
C=CCn1c(N)cc(=O)nc1SCC(=O)N1CCN(c2ccc(F)cc2)CC1	56.0	n	n	n	n	n
CCCOc1ncnc2c1[nH]c1ccccc12	n	n	n	n	x	x
O=C1C2CCCN2C(=O)N1CCCCN1CCN(c2cccc(Cl)c2)CC1 (stereo not drawn)	100	n	n	n	x	x	GRK2 confirm 2=n;FAM quench CP2=n
O=C(CNC(=O)c1ccccc1F)N/N=C/c1ccc2c(c1)OCO2	82	n	n	n	n	n
CCC1CC(C(=O)Nc2ccccc2)C(=O)O1 (stereo not drawn)	69.0	n	n	n	n	n
Cc1ccc(CNC2CCCCC2)s1	n	n	n	n	x	x
O=C(CNc1ccccc1F)Nc1cc(S(=O)(=O)N2CCCCC2)ccc1Cl	52	n	n	n	n	n
O=C(c1cccs1)N1CCN(Cc2nc3ccccc3c(=O)[nH]2)CC1	n	n	n	n	x	x	GRK2 confirm 2=n;FAM quench CP2=n
COc1ccc(CC(=O)Nc2nc(-c3ccc(F)c(F)c3)cs2)cc1	92	n	n	n	n	n
CCC(CC)C(=O)N1CCN(Cc2nc3ccccc3c(=O)[nH]2)CC1	n	n	n	n	x	x
CCN(CC)c1ccc(/C=C(\C#N)C(N)=S)cc1	n	n	n	n	x	x
O=C(NCc1ccc(F)cc1)c1ccc(CS(=O)(=O)Cc2ccc(F)cc2)o1	n	n	n	n	x	x
CCCn1c(CN2CCCCC2CC)nc2c1c(=O)n(C)c(=O)n2C (stereo not drawn)	47	n	n	n	n	n
CC(=O)Oc1ccc([N+](=O)[O-])cc1N1C(=O)c2ccccc2C1=O	100.0	n	n	n	x	x	GRK2 confirm 2=n;FAM quench CP2=n
O=C(NC1CCCCC1)N1CCN(Cc2nc3ccccc3c(=O)[nH]2)CC1	n	n	n	n	x	x	GRK2 confirm 2=n;FAM quench CP2=n
COc1ccccc1-c1cc(C(F)(F)F)nc(S(=O)(=O)CCCC(=O)NCc2ccc(F)cc2)n1	48	n	n	n	n	n	GRK2 confirm 2=n;FAM quench CP2=n
O=C(c1ccco1)N1CCN(Cc2nc3cc(Cl)ccc3c(=O)[nH]2)CC1	n	n	n	n	x	x	GRK2 confirm 2=n;FAM quench CP2=n
CC[C@H](C)C(=O)O[C@H]1CCC=C2C=C[C@H](C)[C@H](CC[C@@H]3C[C@@H](O)CC(=O)O3)[C@H]21	n	n	n	n	x	x
Nc1c2c(nc3sc4c(c13)CCCCC4)CCCCC2	n	n	n	n	x	x
NC(=O)c1ccc(NC(=O)COC(=O)/C=C/c2ccc(Br)o2)cc1	44.0	n	n	n	n	n
CC(CCc1ccccc1)NC(=O)C(C)OC(=O)c1ccco1 (stereo not drawn)	n	n	n	n	x	x
O=C(CSc1cn(CCNC(=O)c2cccs2)c2ccccc12)NC1CCCC1	n	n	n	n	x	x	GRK2 confirm 2=n;FAM quench CP2=n
Cc1ccc(OCC(=O)Nc2ccc3c(c2)nc(CCN2CCOCC2)n3C)cc1	n	n	n	n	x	x
Cc1cc(C)nc(/N=C2\NC(=O)CC(C(=O)O)N2CCc2c[nH]c3ccccc23)n1 (stereo not drawn)	60	n	n	n	n	n
CC(=O)c1cnc(Nc2nc(C)c3ccccc3n2)nc1C	n	n	n	n	x	x
COCc1c(C(=O)N2CCN(S(=O)(=O)c3ccccc3Cl)CC2)oc2ccccc12	n	n	n	n	x	x

Bioassay records (PubChem)
